“And” between values parts separate entries of the source, which are not always exact repeats. Identical values can stand only once. Inconclusive results are not listed. A call without a number means that no potency is given here. More than one record can exist for a structure, and the calls need not agree. The source made the active and inactive calls. Calls follow the shape of the dose curve; as a rule, active = well fitted cell-killing curve with a large enough effect in the repeat runs; inconclusive = weak or mixed curves, or effect the other way; inactive = no such curve, though single readings can be large or run the other way.
Test: Caspase-3/7 induction in CHO-K1 cells by small molecules, qHTS cell viability counter screen (AID 1346979); also: nearly all actives have a fitted effect of over 35% in size
Conditions: CellTiter-Fluor fluorescence, 17 h; series mostly up to 92.4 µM
From the text: National Center for Advancing Translational Sciences [NCATS]
NIH Chemical Genomics Center [NCGC]
U.S. Environmental Protection Agency [EPA]
National Institutes of Environmental Health Sciences [NIEHS]
National Toxicology Program [NTP]
U.S. Food and Drug Administration [FDA]
Apoptosis is a process of programmed cell death and plays a central role in the development of multicellular organisms. It is a highly regulated process and induces cell death by activating caspases, which are the members of cysteine aspartic acid-specific protease (caspase) family. Caspases involved in apoptosis are classified by their mechanism of action as initiator caspases (caspase-2, -8, -9 and -10) and executioner caspases (caspase-3, -6, and -7). Inhibition of apoptosis results in number of cancers, autoimmune diseases, inflammatory diseases and viral infection. To identify small molecule compounds that induce apoptosis, a homogeneous, luminescent Caspase-Glo 3/7 assay was used. Wild type CHO-K1 cells were used to screen Tox21 libraries for identifying caspase-3/7 activity inducers. Also cytotoxicity of the compounds was tested in parallel by measuring the cell viability using CellTiter-Fluor assay system in the same wells.
Tox21 Assay Protocol Summary:
CHO-K1 cells were dispensed at 1,500 per well in 5uL of culture medium into white solid bottom 1536-well plates (Corning Life Sciences, Corning, NY) using a Multidrop Combi (Thermo Scientific, Waltham, MA) dispenser. The assay plates were incubated at 37 C and 5% CO2 for 5hr, and then 23nL of compounds dissolved in DMSO and positive control were transferred using a Pintool station (Wako, San Diego, CA). The assay plates were incubated at 37C and 5% CO2 for 17hr. For cytotoxicity read, after 16hr incubation at 37C, 1uL CellTiter-Fluor reagent (Promega Corporation, Madison, WI) was added to each well of the assay plates using Flying Reagent Dispenser (FRD, Aurora Discovery, San Diego, CA). After 1hr incubation at 37C and 5% CO2, the fluorescence signal was quantified using a ViewLux plate reader (PerkinElmer, Shelton, CT).
Potency is read from the fitted curve at half-maximal effect.

Structure (SMILES)	Potency
CCN(CC)CCNC(=O)c1ccc(N)cc1	inactive
CC1=CC(=O)CC(C)(C)C1	inactive
CCn1cc(C(=O)O)c(=O)c2cc3c(cc21)OCO3	inactive
CC(=O)OC/C=C(\C)CCC=C(C)C	inactive
CCc1cccc(CC)c1N	inactive
c1cnc2c(c1)ccc1cccnc12	4.37 µM (active) and 6.11 µM (active) and 9.69 µM (active)
Cc1cc(C)cc(O)c1	1.73 µM (active) and inactive
COc1c(Cl)ccc(Cl)c1C(=O)O	inactive
OC[C@H]1O[C@@H](Oc2ccc(O)cc2)[C@H](O)[C@@H](O)[C@@H]1O	inactive
O=C1C(N(CO)C(=O)NCO)N(CO)C(=O)N1CO (stereo not given)	inactive
Cc1cc(CC(=O)O)n(C)c1C(=O)c1ccc(Cl)cc1	inactive
O=C1O[C@H]([C@H](O)CO)C(O)=C1O	inactive
Nc1cccc(N)n1	inactive
O=C(NCC1CCCCN1)c1cc(OCC(F)(F)F)ccc1OCC(F)(F)F (stereo not given)	inactive
N#CCC(=O)O	inactive
CC(C)=CCC/C(C)=C/C=O	inactive
NC(=O)NC(N)=O	inactive
CCCCCC(C)=O	inactive
CC(C)c1ccc(C(C)C)cc1	inactive
CC/C(C)=N/O	inactive

Structure (SMILES)	Potency
CCCOCC(C)O (stereo not given)	inactive
O=c1n(CCCN2CCN(c3cccc(Cl)c3)CC2)nc2ccccn12	inactive
CN1CCCC1=O	inactive
CCCCCCCCO	inactive
Cc1ccc(C(C)C)cc1	inactive
Cc1ncc(CO)c(CO)c1O	inactive
CC(C=O)Cc1ccc(C(C)(C)C)cc1 (stereo not given)	inactive
O=C(O)C1=NN(c2ccc(S(=O)(=O)O)cc2)C(=O)C1	inactive
Cc1ccc(Cl)cc1	inactive
OB(O)O	inactive
COc1ccc2cc3[n+](cc2c1OC)CCc1cc2c(cc1-3)OCO2	inactive
CC(=O)C(C)C	63.4 µM (active) and inactive
Clc1cccc(Cl)c1NC1=NCCN1	inactive
OCCOCCOCCOCCOCCO	15.7 µM (active) and inactive
CC1(C)[C@@H](O[C@H]2O[C@H](C(=O)O)[C@@H](O)[C@H](O)[C@H]2O[C@@H]2O[C@H](C(=O)O)[C@@H](O)[C@H](O)[C@H]2O)CC[C@]2(C)[C@H]3C(=O)C=C4[C@@H]5C[C@@](C)(C(=O)O)CC[C@]5(C)CC[C@@]4(C)[C@]3(C)CC[C@@H]12	inactive
Cc1cc(C)c(O)c(C)c1	48.6 µM (active) and inactive
Cc1ccc(C)c(S(=O)(=O)O)c1	inactive
C=C1C[C@]23C[C@@]1(O)CC[C@H]2[C@@]12C=C[C@H](O)[C@@](C)(C(=O)O1)[C@H]2[C@@H]3C(=O)O	inactive
OCc1ccc(Cl)cc1Cl	inactive
OCC(O)CS (stereo not given)	inactive
